Experimental findings from PubChem BioAssay AID2315 (National Center for Advancing Translational Sciences (NCATS), 2010) are described below.

Molecules are shown by their SMILES. Hit rate of the full screen: of about 290,000 compounds, about 27,000 (9.3%) were called active. This is one part of a sample in which actives are shown more often than they occur. No stated cut-off is given here; in the data, active means inhibition mostly above about 28% (no sharp cut-off); inactive means mostly below about 43%.

This test in a line: A qHTS for Small Molecule Inhibitors of Shiga Toxin. Further: 0% is about no effect. To be noted: Vero cells, Shiga toxin protein synthesis inhibition reporter; at 38.7 µM, stronger effect = higher value. (Quantitative high-throughput screening tests each substance at several concentrations.)
As usually defined, the inhibition is the relative decrease from the control value, in per cent. Regarding `c1ccc2c(CSCc3nc4ccccc4[nH]3)cccc2c1`, the inhibition was 42.3% (inactive).

Consider `O=C(Nc1ccc(F)cc1)C1CCCN(S(=O)(=O)c2ccc(-n3cnnn3)cc2)C1` (centres undefined), for which the inhibition was -10.1% (inactive).

`O=C(Nc1cccc(S(=O)(=O)Nc2ccc(Cl)cc2)c1)c1ccc2c(c1)OCCO2`: the inhibition is 11.3% (inactive).

Turning to `O=C1c2ccccc2NC(c2ccc(-c3cccc(Cl)c3)o2)N1O` (centres undefined), the inhibition is 58.1% (active).

Take `O=C(Nc1ccc(Br)cc1)c1cc(S(=O)(=O)Nc2ccccn2)ccc1Cl`: the inhibition was -18.3% (inactive).

`CC(C)CNC(=S)NC(=O)c1ccc(Cl)cc1`: the inhibition was 90.8% (active).

`COc1ccc(/C=C(\C#N)C(=O)ONC2=NCCCCC2)cc1`: the inhibition was 20.9% (inactive).

Take `COc1ccc(CCNC(=O)CSCc2ccc(Br)cc2)cc1OC`: the inhibition was -18.8% (inactive).

As to `NNC(=O)c1cccc(COCC(F)(F)C(F)F)c1`, the inhibition is -2.2% (inactive).

Take `Cc1cc(=O)oc2c1ccc1ccccc12`: the inhibition was 17.1% (inactive).

Consider `COc1cnc(-c2ccccn2)nc1Oc1ccc(C(C)(C)C)cc1`, for which the inhibition is 1.11% (inactive).

Take `O=C(O)Cn1c(Cc2ccccc2)nc2ccccc21`: the inhibition was -5.35% (inactive).

Take `CCc1ccc(NC(=O)Nc2ccncc2)cc1`: the inhibition was 58.2% (active).

For the compound `Cc1ccc(NC(=O)COC(=O)C2C3CC4OC(=O)C2C4C3)cc1Cl` (centres undefined), the inhibition was 17.4% (inactive).

In the case of `CCCc1nnc(SCC(=O)N2C(C)CCCC2C)n1CC` (centres undefined), the inhibition is 3.99% (inactive).

Turning to `CC(NCc1cccs1)C(=O)Nc1cc(Cl)cc(Cl)c1` (centres undefined), the inhibition is 24.3% (inactive).

Consider `COc1cccc(CNS(=O)(=O)c2ccc3c(c2)CC(C)N3C(=O)C2CCC2)c1` (centres undefined), for which the inhibition is -3.12% (inactive).

Turning to `Cc1ccc(CNC(=O)CCN2C(=O)[C@@H]3Cc4ccccc4CN3C2=O)cc1`, the inhibition is 8.09% (inactive).

As for `CC(Cc1cccs1)NC(=O)NC1CCCCC1` (centres undefined), the inhibition is 35.2% (inactive).

As to `O=C(CSc1ncccn1)NCCc1ccccc1`, the inhibition is 1.16% (inactive).

For `CC(=O)N(C)c1ccc(NC(=O)C(F)(F)F)cc1`, the inhibition is 13.5% (inactive).

Consider `CCCc1nc2ccccc2c(C(=O)OCC(=O)c2ccc3c(c2)NC(=O)CO3)c1CC`, for which the inhibition was 7.85% (inactive).

Consider `CCOc1ccc(NC(=O)CCCCCN2C(=O)[C@@H]3Cc4ccccc4CN3C2=O)cc1`, for which the inhibition is 3.39% (inactive).

On to `CC(NC(=O)Nc1ccc2c(c1)OCO2)c1ccncc1` (centres undefined), for which the inhibition is 19.2% (inactive).

With `COc1ccccc1C(=O)COC(=O)CNS(=O)(=O)c1ccc(NC(C)=O)cc1`, the inhibition is -27.5% (inactive).

Turning to `COc1ccc(NC(=O)CSc2ccc(-c3ccco3)nn2)c(OC)c1`, the inhibition is -11.2% (inactive).

For `COc1cc2cc(C(=O)N/N=C/c3cccc(OC)c3OC)[nH]c2cc1OC`, the inhibition is 3.08% (inactive).

Regarding `Cc1cccc(/C=N/NC(=O)CNc2cccc3ccccc23)n1`, the inhibition was 70.6% (active).

In the case of `Cc1ccc(Cn2ccc(NC(=O)c3cc(C(C)C)on3)n2)cc1`, the inhibition was 84.3% (active).

`Cc1n[nH]c(=O)n1-c1ccc(C(C)C)cc1`: the inhibition is -1.39% (inactive).

As to `Cc1ccc(C)c(S(=O)(=O)Nc2cc(C)on2)c1`, the inhibition was -4.53% (inactive).

As to `N#CCC(=O)N/N=C/c1cn(Cc2ccc3ccccc3c2)c2ccccc12`, the inhibition is -10.8% (inactive).

Consider `CNS(=O)(=O)c1ccc(NC(=O)Nc2ccc3c(c2)OCO3)cc1`, for which the inhibition was 72.9% (active).

`Cn1ncc2c(N3CCCCC3)nc(NCCCO)nc21`: the inhibition is 1.02% (inactive).

In the case of `Cc1cc(C)cc(OCC(=O)Nc2cc(NC(=O)COc3cc(C)cc(C)c3)cc(C(=O)O)c2)c1`, the inhibition was -3.47% (inactive).

Turning to `O=c1[nH]n(-c2ccc([N+](=O)[O-])cc2)c(=O)c2ccccc12`, the inhibition was -17% (inactive).

For the compound `CN(Cc1ccccc1)c1nc2c(c(=O)[nH]c(=O)n2C)n1CCSc1nc2ccccc2[nH]1`, the inhibition is -8.47% (inactive).

As for `c1ccc(-c2cn3cccnc3n2)cc1`, the inhibition was 58.5% (active).

As to `COc1ccccc1-c1cc(C(=O)N2CCCCC2)no1`, the inhibition is 102% (active).

For `O=c1c2c(nc3n1CCCCC3)sc1c(O)cccc12`, the inhibition is 20.9% (inactive).

Turning to `COc1ccc(CCN(C)C(=O)C23CC4CC(CC(Cl)(C4)C2)C3)cc1OC`, the inhibition is -8.99% (inactive).

For the compound `O=C(N/N=C/c1ccco1)c1csc2c1CCCC2`, the inhibition was 122% (active).

As to `CCc1ccccc1OCC(=O)Nc1ccc2c(c1)OCCO2`, the inhibition is 54.9% (active).

Regarding `Cc1cccc(N2C(=O)SC(N(CC(=O)O)c3cccc(C)c3)C2=O)c1` (centres undefined), the inhibition was 49.7% (inactive).

With `CCOc1ccc(CNC(=O)CCC(=O)N2CCSc3ccccc32)cc1`, the inhibition is 5.1% (inactive).

With `CCOC(=O)c1ccc(NC(=O)Cn2nnc(-c3ccc(C)cc3)n2)cc1`, the inhibition is -5.77% (inactive).

Consider `C=CCc1cc(S(=O)(=O)c2ccc(O)c(CC=C)c2)ccc1O`, for which the inhibition is -18% (inactive).

As for `Cc1cc(NC(=O)Nc2ccccc2)n(-c2ccccc2)n1`, the inhibition was 34.6% (inactive).

Turning to `CN1CCN(c2ccc(NC(=O)c3ccc4c(c3)OCCO4)cc2Cl)CC1`, the inhibition is 77.9% (active).

For the compound `CC(C)NC(=O)N1CCN(c2ccncc2S(=O)(=O)N2CCCCC2)CC1`, the inhibition is -38.7% (inactive).

Regarding `CS(=O)(=O)N1CCN(C(=O)Cc2ccccc2)CC1`, the inhibition was 8.45% (inactive).

For the compound `COc1cc(/C=N/NC(=O)c2ccoc2C)ccc1OCCN1CCCCC1`, the inhibition is 29.5% (inactive).

Consider `O=C(C1CCCO1)N1CCN(S(=O)(=O)c2ccc(Br)cc2)CC1` (centres undefined), for which the inhibition was -30% (inactive).

Consider `CCCCC(=O)Nc1ccc2c(c1)OCCO2`, for which the inhibition was 70.5% (active).

For the compound `CCOC(=O)CSc1nc2ccc(C)cc2[nH]1`, the inhibition was 46.5% (inactive).

In the case of `N#CCC(=O)N/N=C/c1ccc(SCC(=O)Nc2ccccc2)o1`, the inhibition was 17.4% (inactive).

On to `Cc1ccc(-n2nc3ccc(NC(=O)/C=C/c4ccco4)cc3n2)cc1C`, for which the inhibition is 63.8% (active).

Consider `CCN(CC(=O)NCC(=O)Nc1cccc(C)c1C)Cc1ccccc1`, for which the inhibition is -9.33% (inactive).

On to `COCCCNC(=S)N1CCN(c2nc(-c3cccc(OC)c3)cs2)CC1`, for which the inhibition was 21.1% (inactive).
